In PubChem BioAssay (NCI):
About 83,000 compounds went through this panel and 20% of them were active in at least one assay; those are over-represented in the sample as a whole.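 96-well plates, one dose, 48 hours. Percent growth reported; active if below 10.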 Activity calls are given as the source filed them.

What was measured:
Assay in all cases: NCI-60 one-dose screen, 48 h (100 = growth as untreated, 0 = no growth, -100 = all killed)
Conditions in all cases: 10 µM unless noted
SK-MEL-2 melanoma = test system: SK-MEL-2 melanoma
EKVX NSCLC = test system: EKVX NSCLC
SN12C renal = test system: SN12C renal
UO-31 renal = test system: UO-31 renal
TK-10 renal = test system: TK-10 renal
ACHN renal = test system: ACHN renal
CAKI-1 renal = test system: CAKI-1 renal
A498 renal = test system: A498 renal
CCRF-CEM leukemia = test system: CCRF-CEM leukemia
MOLT-4 leukemia = test system: MOLT-4 leukemia

Measured: growth

CCCCCCC1N=C(N)N=C(N)N1c1cccc(Cl)c1 (stereo not given)
inactive: SK-MEL-2 melanoma 82.9% | EKVX NSCLC 76.8% | SN12C renal 26.8% | UO-31 renal 93.4% | TK-10 renal 67.6% | ACHN renal 53.9% | CAKI-1 renal 100% | A498 renal 83% | CCRF-CEM leukemia 28.7% | MOLT-4 leukemia 25.4%

CC(=O)C1Cc2ccccc2C1=O (stereo not given)
inactive: SK-MEL-2 melanoma 124% | EKVX NSCLC 80.6% | SN12C renal 98% | UO-31 renal 79.5% | TK-10 renal 142% | ACHN renal 97.6% | CAKI-1 renal 82.6% | A498 renal 110% | CCRF-CEM leukemia 125% | MOLT-4 leukemia 115%

S=c1[nH]c2cc(Cl)ccc2s1
active: CCRF-CEM leukemia -43.5%
inactive: SK-MEL-2 melanoma 100% | EKVX NSCLC 102% | SN12C renal 96.6% | UO-31 renal 66% | TK-10 renal 97.6% | ACHN renal 95.2% | CAKI-1 renal 92.3% | A498 renal 132% | MOLT-4 leukemia 108%

Cc1cc2cccnc2c2ncccc12
active: SK-MEL-2 melanoma 6.1% | CCRF-CEM leukemia -11.8% | MOLT-4 leukemia 5.73%
inactive: EKVX NSCLC 40.2% | SN12C renal 22.4% | UO-31 renal 27% | TK-10 renal 11.9% | ACHN renal 18.2% | CAKI-1 renal 12.6% | A498 renal 23.6%

COC(=O)c1ccc(=O)c2nc3/c(=C/O)c(O)cc(=O)c3[nH]c12
active: SK-MEL-2 melanoma -7.27% | SN12C renal -5.75% | UO-31 renal 5.33% | A498 renal 1.77% | MOLT-4 leukemia 3.55%
inactive: EKVX NSCLC 35.3% | TK-10 renal 48.1% | ACHN renal 28.5% | CAKI-1 renal 21.5% | CCRF-CEM leukemia 12.6%

CN(C)CCSC1=Nc2ccc(Cl)cc2C(c2ccccc2Cl)N(C)C1 (stereo not given)
inactive: SK-MEL-2 melanoma 81.8% | EKVX NSCLC 81% | SN12C renal 63.8% | UO-31 renal 24.5% | TK-10 renal 64.9% | ACHN renal 74.2% | CAKI-1 renal 20.5% | A498 renal 127% | CCRF-CEM leukemia 85.2% | MOLT-4 leukemia 79.2%

Cc1cc(C(N)=O)cc(C)c1C(=O)OCCCl
inactive: SK-MEL-2 melanoma 119% | EKVX NSCLC 89.1% | SN12C renal 98.3% | UO-31 renal 86.2% | TK-10 renal 106% | ACHN renal 108% | CAKI-1 renal 97.6% | A498 renal 98.8% | CCRF-CEM leukemia 112% | MOLT-4 leukemia 95.8%

CCNc1nnnn1CC
inactive: SK-MEL-2 melanoma 122% | EKVX NSCLC 94.5% | SN12C renal 93% | UO-31 renal 108% | TK-10 renal 106% | ACHN renal 110% | CAKI-1 renal 99.4% | A498 renal 83.8% | CCRF-CEM leukemia 103% | MOLT-4 leukemia 116%

COc1cc(NCc2ccc3nc(N)nc(N)c3c2C)cc(OC)c1OC (tested in a mixture with another compound)
inactive: SK-MEL-2 melanoma 61.8% | EKVX NSCLC 55.8% | SN12C renal 44.7% | UO-31 renal 34.9% | TK-10 renal 31.1% | ACHN renal 23.8% | CAKI-1 renal 25.4% | A498 renal 32.9% | CCRF-CEM leukemia 19.9% | MOLT-4 leukemia 20.6%

N=C(N)Sc1cccc[n+]1[O-]
inactive: SK-MEL-2 melanoma 59% | EKVX NSCLC 47.7% | SN12C renal 101% | UO-31 renal 36.1% | TK-10 renal 86.2% | ACHN renal 48.6% | CAKI-1 renal 79.5% | A498 renal 81.7% | MOLT-4 leukemia 12.7%

CCN(CC)CC(O)CNc1ccc(NCC2CO2)c2c1C(=O)c1ccccc1C2=O (stereo not given)
inactive: EKVX NSCLC 23.5% | A498 renal 81.6%
active: SK-MEL-2 melanoma -46.5% | SN12C renal -15.9% | UO-31 renal -40.6% | TK-10 renal -27% | ACHN renal -55.1% | CAKI-1 renal -32% | CCRF-CEM leukemia -29.9% | MOLT-4 leukemia -23.1%

CCCc1cc(=O)oc2c3c(c4c(c12)OC(C)(C)CC4)OC(C)[C@H](C)[C@@H]3O (stereo not given in full)
inactive: SK-MEL-2 melanoma 13.6% | EKVX NSCLC 90% | SN12C renal 81% | UO-31 renal 34.9% | TK-10 renal 139% | ACHN renal 66.1% | CAKI-1 renal 104% | A498 renal 63% | CCRF-CEM leukemia 84.8% | MOLT-4 leukemia 54.9%

CCN1/C(=C/C(C)=C/c2sc3ccc4ccccc4c3[n+]2CC)Sc2ccc3ccccc3c21
active: SK-MEL-2 melanoma -93.5% | EKVX NSCLC -90.8% | SN12C renal -84.9% | UO-31 renal -89.8% | TK-10 renal -97.3% | ACHN renal -97.2% | CAKI-1 renal -97.9% | A498 renal -98.3% | MOLT-4 leukemia -43.6%

COc1cc(/C=C/C(=O)CC(=O)/C=C/c2ccc(O)c(OC)c2)ccc1O
inactive: SK-MEL-2 melanoma 81.1% | EKVX NSCLC 67.6% | SN12C renal 79% | UO-31 renal 13% | TK-10 renal 69.7% | ACHN renal 72.9% | CAKI-1 renal 64.3% | A498 renal 101% | MOLT-4 leukemia 31.4%

O=[N+]([O-])c1ccc([I+]c2ccccc2)cc1
inactive: UO-31 renal 46.9% | ACHN renal 64.2% | CAKI-1 renal 23.1% | A498 renal 39.6% | MOLT-4 leukemia 22.9%
active: SK-MEL-2 melanoma -17.9% | EKVX NSCLC -62.4% | SN12C renal -56.2% | TK-10 renal 3.24%

Cc1oc2c(C)c3oc(=O)cc(C)c3cc2c1CCl
inactive: SK-MEL-2 melanoma 109% | EKVX NSCLC 68.4% | SN12C renal 67.8% | UO-31 renal 47.6% | TK-10 renal 86.1% | ACHN renal 78.3% | CAKI-1 renal 51.8% | A498 renal 61.8% | CCRF-CEM leukemia 47.6% | MOLT-4 leukemia 63.6%

Oc1cc(Cl)ccc1Cc1ccc(Cl)cc1O
inactive: SK-MEL-2 melanoma 66.1% | EKVX NSCLC 51.2% | SN12C renal 36.2% | UO-31 renal 46.4% | TK-10 renal 95.6% | ACHN renal 49.4% | CAKI-1 renal 92.9% | A498 renal 126% | MOLT-4 leukemia 43.5%

COC(=O)c1nc(=S)[nH]c(C(=O)OC)c1C(=O)c1ccc(Cl)c(Cl)c1
inactive: SK-MEL-2 melanoma 107% | EKVX NSCLC 100% | SN12C renal 102% | UO-31 renal 87% | TK-10 renal 106% | ACHN renal 114% | CAKI-1 renal 94.6% | A498 renal 130% | MOLT-4 leukemia 130%

CN=C(N)N/N=C(\C)c1ccc2c(c1)Cc1ccccc1-2
active: SK-MEL-2 melanoma -51.8% | EKVX NSCLC 1.95% | SN12C renal -40.5% | UO-31 renal -87.9% | TK-10 renal -75% | ACHN renal -92.1% | CAKI-1 renal -53.9% | A498 renal -8.05% | MOLT-4 leukemia -63%

CN1CCC(CN2c3ccccc3Sc3ccccc32)C1 (stereo not given)
inactive: SK-MEL-2 melanoma 114% | EKVX NSCLC 107% | SN12C renal 97.1% | UO-31 renal 60.2% | TK-10 renal 92% | ACHN renal 86.1% | CAKI-1 renal 79.4% | A498 renal 109% | CCRF-CEM leukemia 72.7% | MOLT-4 leukemia 79.1%

Cc1nnc(N/N=C/c2ccc([N+](=O)[O-])o2)[nH]c1=O
active: SK-MEL-2 melanoma 7.95% | EKVX NSCLC -17.2% | UO-31 renal 5.83% | TK-10 renal -10.2% | ACHN renal -50.8% | CAKI-1 renal -23.3% | A498 renal -1.71% | MOLT-4 leukemia 5.88%
inactive: SN12C renal 13.8%

CCC1CCCCN1C(=S)N/N=C(\C)c1ccccn1 (stereo not given)
inactive: EKVX NSCLC 10.9% | TK-10 renal 19.7% | CAKI-1 renal 10.4% | MOLT-4 leukemia 13.3%
active: SK-MEL-2 melanoma -11.9% | SN12C renal 7.07% | UO-31 renal -17.6% | ACHN renal 7% | A498 renal -21.9%

Cc1cc(=O)oc2cc(O)cc(O)c12
inactive: SK-MEL-2 melanoma 107% | EKVX NSCLC 99.3% | SN12C renal 102% | UO-31 renal 83.5% | TK-10 renal 97.8% | ACHN renal 102% | CAKI-1 renal 94.6% | A498 renal 117% | CCRF-CEM leukemia 107% | MOLT-4 leukemia 99.8%

CCCCOS(=O)(=O)c1ccccc1
inactive: SK-MEL-2 melanoma 99.9% | EKVX NSCLC 108% | SN12C renal 100% | UO-31 renal 99.8% | TK-10 renal 106% | ACHN renal 103% | CAKI-1 renal 93.2% | A498 renal 128% | CCRF-CEM leukemia 110% | MOLT-4 leukemia 166%

OC(c1cc(-c2ccc(Cl)cc2)nc2c(Cl)cccc12)C1CCCCN1 (stereo not given)
active: SK-MEL-2 melanoma -91% | EKVX NSCLC -32.9% | SN12C renal -70.3% | UO-31 renal -74.5% | TK-10 renal -75.9% | ACHN renal -65.3% | CAKI-1 renal -72.5% | A498 renal 9.48% | CCRF-CEM leukemia -59.1% | MOLT-4 leukemia -57.5%

O=C(c1ccccc1)c1cc2ccccc2oc1=O
inactive: SK-MEL-2 melanoma 126% | EKVX NSCLC 95.5% | SN12C renal 89.4% | UO-31 renal 59.3% | TK-10 renal 130% | ACHN renal 101% | CAKI-1 renal 98.7% | A498 renal 117% | CCRF-CEM leukemia 101% | MOLT-4 leukemia 105%

Nc1nc(N)c2cc(Sc3cccc(C(F)(F)F)c3)ccc2n1
inactive: SK-MEL-2 melanoma 68.5% | EKVX NSCLC 23.7% | SN12C renal 26.5% | UO-31 renal 21.3% | TK-10 renal 43.5% | ACHN renal 26.6% | A498 renal 54% | MOLT-4 leukemia 14.3%
active: CAKI-1 renal 9.5%

CN(C)c1ccc(/C=C/c2ccnc3ccccc23)cc1
active: SK-MEL-2 melanoma -5.02%
inactive: EKVX NSCLC 22.4% | SN12C renal 36.2% | UO-31 renal 50.2% | TK-10 renal 59.5% | ACHN renal 47.4% | CAKI-1 renal 45.7% | A498 renal 62% | CCRF-CEM leukemia 51.1% | MOLT-4 leukemia 33.1%

CCOc1ccc(Nc2nc3c(s2)C(=O)c2ccccc2C3=O)cc1
inactive: SK-MEL-2 melanoma 101% | EKVX NSCLC 96.4% | SN12C renal 51.3% | UO-31 renal 72.9% | TK-10 renal 127% | ACHN renal 75.1% | CAKI-1 renal 74.2% | A498 renal 76.7% | CCRF-CEM leukemia 51.4% | MOLT-4 leukemia 48.5%
